High-throughput results (PubChem BioAssay)
The list is not random: actives were taken first. Their share in the collection is about 21%.
Pf growth 48h: Primary qHTS for delayed death inhibitors of the malarial parasite plastid, 48 hour incubation. 5.9% of 310,000 active. AID 504832, 2011. P. falciparum luciferase growth in erythrocytes, 48 h. Potency, µM (highest dose often 28.7 µM), hits mostly inhibitors
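Luminescence readout; reporter = integrated firefly luciferase in P. falciparum. RBC culture at 2% hematocrit, 0.1% parasitemia final, 37 C/5% CO2; decreased signal taken as growth inhibition.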
CHX counter: Cycloheximide Counterscreen for Small Molecule Inhibitors of Shiga Toxin. cell reporter, cycloheximide protein synthesis inhibition counterscreen. max response, %. 12% of 300,000 active; in the data active = max response mostly above about 13%, no sharp cut-off; inactive = mostly below about 14%; also: read at 38.3 µM for the half of the compounds with a filed dose
NS1 inh: qHTS Assay for Inhibitors of Influenza NS1 Protein Function | AID 2326, 2010 | 0.4% of 270,000 active | Potency, µM (titrated, usually from 46.1 µM); calls by dose curve; also: actives are rising curves; nearly all actives have a fitted effect of over 50% in size
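Recovery from NS1-induced slow growth read by OD600 in budding yeast switched to galactose assay medium (pH 6.0, -URA) at 1:100 dilution. Compound 23 nl per well; the matching strain lacking NS1 serves as control.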
Pf growth 96h: Primary qHTS for delayed death inhibitors of the malarial parasite plastid, 96 hour incubation. P. falciparum luciferase reporter growth, 96 h. Potency, µM (titrated, usually from 28.7 µM), hits mostly inhibitors. AID 504834, 2011. 6.9% of 320,000 active
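Two-generation exposure (96 h) targets delayed-death phenotype. Reporter parasites carrying integrated firefly luciferase, in red cells at 2% hematocrit and 0.05% parasitemia final, kept at 37 C, 5% CO2; luminescence loss indicates inhibition.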
Shiga toxin inh: A qHTS for Small Molecule Inhibitors of Shiga Toxin; Vero cells, Shiga toxin protein synthesis inhibition reporter; inhibition, % at 38.7 µM; 9.2% of 290,000 active; AID 2315, 2010; in the data active = inhibition mostly above about 28%, no sharp cut-off; inactive = mostly below about 43%
SARS PLP yeast: qHTS of Yeast-based Assay for SARS-CoV PLP; S. cerevisiae expressing SARS-CoV PLpro, growth rescue; Potency, µM (series often up to 32.9 µM), hits mostly activators; 0.19% of 330,000 active; AID 485353, 2010; calls by dose curve; also: nearly all actives have a fitted effect of over 55% in size
Large screens that a line does not name were inactive. Unless noted, calls follow the shape of the dose curve; as a rule, active = well fitted inhibition curve with a large enough effect; inconclusive = small, poorly fitted or top-dose-only effect, or another doubt; inactive = no such curve, though single readings can be large or run the other way.

Cc1cccc(N2C(=O)CCC2=O)n1	none
O=C(NCC(=O)N1CCCCCCC1)c1cccc([N+](=O)[O-])c1	none (no result: CHX counter, NS1 inh, Shiga toxin inh, SARS PLP yeast)
CN(C)c1ccc(N=Cc2nc(-c3ccccc3)oc2OC(=O)c2cccc(Cl)c2)cc1	CHX counter 68, Shiga toxin inh 71
COc1ccc(CNCCCSc2ncccn2)c(OC)c1	none
CN1CCN(C(=S)NCCc2ccccc2)CC1	CHX counter 35.0
Cc1onc(-c2c(F)cccc2Cl)c1C(=O)Nc1sc2c(c1C(N)=O)CCC2	Pf growth 96h inconclusive (no result: Pf growth 48h)
O=S(=O)(NCC1CCCO1)c1cnc(Cl)c(Br)c1 (stereo not drawn)	none
CC(=O)N1CCc2cc(S(=O)(=O)NCCC(=O)NC3CCCc4ccccc43)ccc21 (stereo not drawn)	Pf growth 48h 11.7µM
CC1CC(=O)Nc2ccccc2N1C(=O)CSc1ccc2ccccc2n1 (stereo not drawn)	none (no result: Pf growth 48h, CHX counter, NS1 inh, Pf growth 96h, Shiga toxin inh)
CNC1=CN(O)C(c2ccccc2)=c2cc(Cl)ccc2=N1	Pf growth 48h 19µM, Pf growth 96h 13µM (no result: NS1 inh, SARS PLP yeast)
CN(C)c1ccc(-c2nnn(CC(=O)N3c4ccccc4CCc4ccccc43)n2)cc1	Pf growth 48h 2.1µM
COc1ccc(NC(=O)c2ccc(Cl)c(S(=O)(=O)NCC3CCCO3)c2)c(OC)c1 (stereo not drawn)	Pf growth 48h inconclusive, Pf growth 96h 12µM
CCc1ccc(C2c3[nH]c4ccccc4c3CCN2C(=O)CN2CCN(CC)CC2)cc1 (stereo not drawn)	Pf growth 48h 10µM, Pf growth 96h inconclusive
O=C(Cn1nnc(-c2ccc(S(=O)(=O)N3CCCC3)cc2)n1)Nc1ccccc1-n1cccc1	Pf growth 48h 9.3µM, Pf growth 96h inconclusive
COc1cc2nc(CN(C)Cc3ccc(C(C)(C)C)cc3)[nH]c(=O)c2cc1OC	none
Cc1ccc(S(=O)(=O)NC2=NCN(C(C)C)CN2)cc1	Pf growth 96h inconclusive
COc1ccccc1CN1CCCC(CN(CCN(C)C)C(=O)c2ccc(C)cc2)C1 (stereo not drawn)	Pf growth 96h inconclusive
Cc1ccc(NC(=O)OC(C)CNC(=O)Oc2cccc(C)c2)cc1 (stereo not drawn)	CHX counter 38, Pf growth 96h inconclusive, Shiga toxin inh 74 (no result: NS1 inh)
Cc1csc(NC(=O)c2ccccc2O)n1	CHX counter 56, Shiga toxin inh 89
O=C(Oc1c(Cl)cc(Cl)c2cccnc12)N1CCOCC1	none
O=c1ccc(-c2ccc(S(=O)(=O)NCC3CCN(Cc4cccc(F)c4)CC3)s2)n[nH]1	Pf growth 48h 5.22µM, Pf growth 96h inconclusive
Cc1ccccc1C(=O)N1CCC(C(=O)N2CCN(S(=O)(=O)c3ccccc3F)CC2)CC1	none
Oc1c(CN2CCN(c3ccccc3)CC2)cc(Br)c2cccnc12	Pf growth 48h 1.9µM, Pf growth 96h inconclusive, SARS PLP yeast inconclusive
CCCCN1CCc2[nH]c(=S)[nH]c(=O)c2C1	none
Oc1ccc(N=Nc2c(O)ccc3ccccc23)cc1	Pf growth 48h inconclusive, CHX counter 32.0, Pf growth 96h inconclusive
CC(C)CC1NC(=O)N(CC(=O)Nc2ccc(OC(F)F)cc2)C1=O (stereo not drawn)	none (no result: CHX counter, NS1 inh, Shiga toxin inh)
COc1ccc2oc(C(=O)OCC(=O)NC3CCCC3)c(C)c2c1	CHX counter 38.0, Shiga toxin inh 71.1
COc1ccccc1N1CCN(C(CNC(=O)c2ccc3c(c2)OCO3)c2cccnc2)CC1 (stereo not drawn)	Pf growth 48h inconclusive, CHX counter 15
CCn1nc(C(=O)Nc2ccc(S(=O)(=O)Nc3ncccn3)cc2)c2ccccc2c1=O	none (no result: NS1 inh)
Cn1cnnc1SCC(=O)Nc1ccc2c(c1)CCC2	CHX counter 15.3, Shiga toxin inh 35.4
Cc1c(C(=O)OCCN2CCCCC2)oc2ccccc12	CHX counter 14.5
CC(=O)Nc1ccccc1C(=O)N1CC(C)OC(C)C1 (stereo not drawn)	none
CC(C)(C)OC(=O)NCCCC[C@@H](C(=O)NCCCCCCCCCCC(=O)N1CCN(C(=O)OC(C)(C)C)CC1)n1cc(CCCC(=O)O)nn1	Pf growth 48h 7.4µM, Pf growth 96h 5.9µM (no result: CHX counter, NS1 inh, Shiga toxin inh)
CCCCC(=O)NC(c1ccc([N+](=O)[O-])cc1)c1c(O)ccc2ccccc12 (stereo not drawn)	Pf growth 48h 10µM
O=C(NCc1ccccn1)c1cc(-c2ccccc2Cl)nc2ccccc12	Pf growth 48h 9.3µM, Pf growth 96h inconclusive
NC(=O)c1c(NC(=O)c2ccccc2Cl)sc2c1CCC2	CHX counter 38, Pf growth 96h inconclusive, Shiga toxin inh 51
Cc1ccccc1-c1ncc(CN2CCC(CO)(CCCc3ccccc3)CC2)cn1	Pf growth 48h inconclusive, Pf growth 96h inconclusive
C=CCN1C(=O)C2(/C(=C(\O)c3ccc4c(c3)OCCO4)C(=O)C(=O)N2CCCOC)c2ccccc21 (stereo not drawn)	Pf growth 96h inconclusive
CCc1ccc(C2c3[nH]c4ccccc4c3CCN2C(=O)CNC(N)=O)cc1 (stereo not drawn)	Pf growth 48h inconclusive
Cc1cc(=O)oc(C)c1C(=O)n1nc(C)c2c1C[C@@H]1[C@H]2C1(C)C	Pf growth 48h inconclusive
Cc1ccc2c3c1C1(C(=O)N3C(C)(C)CC2C)C(C#N)=C(N)Oc2cc(O)ccc21 (stereo not drawn)	none
COc1ccc(-c2noc(CNC(=O)CCN3C(=O)[C@H]4CC=CC[C@H]4C3=O)n2)cc1	Pf growth 96h 11.7µM
Cc1c(C(=O)OCC(=O)N2C(C)CCCC2C)oc2ccccc12 (stereo not drawn)	CHX counter 50.4, Shiga toxin inh 95.8
COc1cc(/C=N/NP(=S)(c2ccccc2)c2ccccc2)ccc1O	Pf growth 96h inconclusive (no result: Pf growth 48h)
COc1cc(NC(=O)c2cccc(C)c2)c(Cl)cc1[N+](=O)[O-]	none
COc1cccc(NC(=O)CCCN2C(=O)C3CC=CCC3C2=O)c1 (stereo not drawn)	none
CC(C)OP(=O)(OC(C)C)C(Nc1ccccc1)c1cccc2c1OCO2 (stereo not drawn)	Pf growth 48h inconclusive, CHX counter 22.9, Pf growth 96h inconclusive
CC(=O)N(C)c1ccc(NC(=S)Nc2cccc3ccccc23)cc1	CHX counter 44, Pf growth 96h inconclusive, Shiga toxin inh 83
O=C1OC(/C(=C\Nc2cc(Cl)ccc2O)[N+](=O)[O-])c2ccccc21 (stereo not drawn)	Pf growth 48h 10µM, Pf growth 96h inconclusive (no result: NS1 inh)
CC(C)Oc1ccccc1C1(c2ccccc2)NC(=O)NC1=O (stereo not drawn)	Pf growth 96h inconclusive (no result: Shiga toxin inh)
O=c1cc(N=Nc2ccc(O)cc2)[nH]c(=O)[nH]1	none (no result: Pf growth 48h, CHX counter, Pf growth 96h, Shiga toxin inh, SARS PLP yeast)
CCN(CC)S(=O)(=O)c1ccc(OC)c(NC(=O)c2ccc3c(c2)OCO3)c1	none (no result: NS1 inh)
COc1ccc(NC(=O)C(=O)NCCCO)cc1Cl	CHX counter 24, Shiga toxin inh 62 (no result: NS1 inh)
O=C(CN1CCN(C(=O)c2ccco2)CC1)Nc1ccc(Cl)c(S(=O)(=O)N2CCOCC2)c1	Pf growth 48h 12µM (no result: NS1 inh)
O=C(NCCCN1CCOCC1)/C(=C/c1cccs1)NC(=O)c1ccccc1	none
